Source: PubChem BioAssay (NCI)
The panel holds about 83,000 compounds, 20% with a hit somewhere; the sample as a whole holds those more often.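 Assay: single dose, 48 h. Readout: percent growth (0 = no net growth; negative = cell death). Active: <10.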 Active and inactive are the calls of the source.

Assays:
Assay in all cases: NCI-60 one-dose screen, 48 h (100 = growth as untreated, 0 = no growth, -100 = all killed)
[1] = test system: SR leukemia; settings: 10 µM
[2] = test system: RPMI-8226 leukemia; settings: 10 µM
[3] = test system: OVCAR-8 ovarian; settings: 10 µM
[4] = test system: OVCAR-5 ovarian; settings: 10 µM
[5] = test system: OVCAR-4 ovarian; settings: 10 µM
[6] = test system: SK-OV-3 ovarian; settings: 10 µM
[7] = test system: IGROV1 ovarian; settings: 10 µM
[8] = test system: OVCAR-3 ovarian; settings: 10 µM
[9] = test system: HS 578T breast; settings: 10 µM
[10] = test system: NCI/ADR-RES ovarian; settings: 10 µM
[11] = test system: T-47D breast; settings: 10 µM
[12] = test system: BT-549 breast; settings: 10 µM
[13] = test system: MDA-MB-435 melanoma; settings: 10 µM
[14] = test system: SW-620 colon; settings: 10 µM
[15] = test system: MCF7 breast; settings: 10 µM unless noted
[16] = test system: HCT-116 colon; settings: 10 µM
[17] = test system: HCC-2998 colon; settings: 10 µM
[18] = test system: KM12 colon; settings: 10 µM

Measured: growth

O=C(Nc1cccc(NC(=O)Nc2cc(C(F)(F)F)ccc2Cl)c1)Nc1cc(C(F)(F)F)ccc1Cl
inactive: [3] 14.3% | [4] 27.7% | [6] 36.2% | [7] 26.9% | [9] 18.9% | [10] 26.2% | [12] 17.8% | [13] 12.8% | [14] 13.5% | [16] 13.2% | [17] 37.6% | [18] 12.1%
active: [1] -15.6% | [2] -14.5% | [5] 7.2% | [8] -5.64% | [11] 8.32% | [15] 6.53%

Clc1ccc(-c2nnc(-c3cccc4ccccc34)o2)cc1
inactive: [1] 85.5% | [2] 101% | [3] 94.7% | [4] 93.3% | [5] 84.1% | [6] 91.6% | [7] 69.2% | [8] 103% | [9] 103% | [10] 95.6% | [11] 53.4% | [12] 104% | [13] 96% | [14] 93% | [15] 32.2% | [16] 93.9% | [17] 104% | [18] 102%

CC(=O)OC1CC2C(C)(C)OC3CC(=O)OCC32C2CCC3(C)C(=CCC3c3ccoc3)C12C (stereo unspecified)
inactive: [1] 91.1% | [2] 72.8% | [3] 108% | [4] 95.9% | [5] 105% | [6] 108% | [7] 58.2% | [8] 93.8% | [9] 93.6% | [10] 124% | [11] 88.3% | [12] 126% | [13] 97.8% | [14] 112% | [15] 87.8% | [16] 106% | [17] 80.7% | [18] 98.9%

CC(=O)/C(Cc1ccccc1)=N/O
inactive: [1] 81.8% | [2] 97.5% | [3] 96.1% | [4] 97.7% | [5] 92% | [6] 89.3% | [7] 112% | [8] 106% | [9] 100% | [10] 99.9% | [11] 89.8% | [12] 90.8% | [13] 103% | [14] 98.4% | [15] 94.5% | [16] 87.4% | [17] 111% | [18] 105%

O=C(Cc1ccccc1)Cc1ccccc1
inactive: [1] 104% | [2] 103% | [3] 89.6% | [4] 95.8% | [5] 97.2% | [6] 99.8% | [7] 104% | [8] 106% | [9] 106% | [10] 110% | [11] 102% | [12] 107% | [13] 105% | [14] 101% | [15] 106% | [16] 98.1% | [17] 114% | [18] 103%

CC(=O)OCC(=O)[C@@]1(O)CC[C@H]2[C@@H]3CC[C@@H]4C[C@H](O)CC[C@]4(C)[C@H]3C(=O)C[C@@]21C
inactive: [1] 95.2% | [2] 95.1% | [3] 107% | [4] 112% | [5] 116% | [6] 109% | [7] 93.3% | [8] 122% | [9] 100% | [10] 110% | [11] 108% | [12] 102% | [13] 103% | [14] 103% | [15] 108% | [16] 99.9% | [17] 97.5% | [18] 112%

COC(=O)c1ccc(C(C)C)cc1
inactive: [1] 103% | [2] 99.9% | [3] 106% | [4] 103% | [5] 103% | [6] 83.4% | [7] 105% | [8] 103% | [9] 119% | [10] 103% | [11] 82.3% | [12] 85.6% | [13] 99.8% | [14] 113% | [15] 93.1% | [16] 85.1% | [18] 103%

OCC(O)C(O)C(O)C(O)/C=N/O (stereo unspecified)
inactive: [1] 102% | [2] 94.9% | [3] 97.6% | [4] 109% | [5] 104% | [6] 87.2% | [7] 107% | [8] 113% | [9] 103% | [10] 103% | [11] 87.4% | [12] 91.5% | [13] 108% | [14] 99.6% | [15] 96.3% | [16] 91.3% | [17] 102% | [18] 101%

Cc1cccc(C(=O)N(C(C)C)C(C)C)c1
inactive: [1] 110% | [2] 93.1% | [3] 100% | [4] 98% | [5] 104% | [6] 92.4% | [7] 103% | [8] 107% | [9] 90.6% | [10] 102% | [11] 83.9% | [12] 105% | [13] 106% | [14] 96.4% | [15] 98.9% | [16] 94.7% | [17] 109% | [18] 104%

[O-][N+](=Nc1cccc(Cl)c1)c1cccc(Cl)c1
inactive: [1] 141% | [2] 81.9% | [3] 114% | [4] 88.3% | [5] 61.8% | [6] 110% | [7] 76.4% | [8] 111% | [9] 112% | [10] 99% | [11] 30.2% | [12] 73.1% | [13] 102% | [14] 90.4% | [15] 27.6% | [16] 90.6% | [17] 63.1% | [18] 91.9%

N#CCCc1ccc(O)cc1
inactive: [1] 94.6% | [2] 102% | [3] 93.9% | [4] 95.6% | [5] 111% | [6] 106% | [7] 116% | [8] 110% | [9] 102% | [10] 116% | [11] 101% | [12] 114% | [13] 99.8% | [14] 102% | [15] 98.4% | [16] 116% | [17] 115% | [18] 114%

OCC1OC(OC2C(O)C(CO)OC2(CO)OC2OC(CO)C(O)C(O)C2O)C(O)C(O)C1O (stereo unspecified)
inactive: [1] 106% | [2] 97.9% | [3] 113% | [4] 107% | [5] 100% | [6] 108% | [7] 123% | [8] 121% | [9] 110% | [10] 107% | [11] 110% | [12] 105% | [13] 111% | [14] 111% | [15] 95% | [16] 97.8% | [18] 109%

N/N=C(/Cc1ccccc1)NNC(N)=S
inactive: [1] 99.2% | [2] 100% | [3] 108% | [4] 111% | [5] 101% | [6] 106% | [7] 95.2% | [8] 111% | [9] 106% | [10] 107% | [11] 91.6% | [12] 75.7% | [13] 92.3% | [14] 111% | [15] 89.2% | [16] 86.3% | [17] 117% | [18] 101%

CCCCC1(CC)COC(CCC)OC1 (stereo unspecified)
inactive: [1] 106% | [2] 102% | [3] 101% | [4] 95.9% | [5] 115% | [6] 104% | [7] 129% | [8] 108% | [9] 109% | [10] 105% | [11] 104% | [12] 106% | [13] 118% | [14] 110% | [15] 96.6% | [16] 98.8% | [17] 98.1% | [18] 104%

CC(C)CCOC(=O)c1ccccc1
inactive: [1] 107% | [2] 118% | [3] 99.4% | [4] 105% | [5] 107% | [6] 104% | [7] 102% | [8] 107% | [9] 105% | [10] 107% | [11] 99.5% | [12] 102% | [13] 106% | [14] 108% | [15] 99.7% | [16] 103% | [17] 110% | [18] 106%

Nc1ccc(N)c([N+](=O)[O-])c1
inactive: [1] 115% | [2] 98.8% | [3] 111% | [4] 104% | [5] 112% | [6] 113% | [7] 113% | [8] 106% | [9] 105% | [10] 107% | [11] 91.3% | [12] 96.9% | [13] 109% | [14] 97.7% | [15] 101% | [16] 99.6% | [17] 106% | [18] 104%

CCOC(=O)c1coc(C(=O)OCC)c1C(=O)OCC
inactive: [1] 113% | [2] 126% | [3] 118% | [4] 114% | [5] 119% | [6] 120% | [7] 112% | [8] 111% | [9] 117% | [10] 119% | [11] 117% | [12] 119% | [13] 108% | [14] 113% | [15] 113% | [16] 115% | [17] 108% | [18] 106%

O=c1[nH]n(-c2ccccc2)c(=O)cc1Cl
inactive: [1] 87.8% | [2] 97.5% | [3] 101% | [4] 104% | [5] 112% | [6] 103% | [7] 102% | [8] 108% | [9] 111% | [10] 107% | [11] 97.8% | [12] 100% | [13] 110% | [14] 102% | [15] 96.8% | [16] 103% | [18] 112%
